Experiment [1] is described as follows: compounds binding Alexa647 anti-His antibody – biochemical, small-molecule microarray, 635 nm fluorescence, artefact control for SMM control protein annotation, primary screen (AID 1128).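 Further: score merges feature fluorescence with signal-to-noise for each printed compound spot.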 The following applies: higher = more signal.
Experiment [2] deals with Human papillomavirus type 1a E7 protein (residues 1-88). Kind of experiment: HPV1a E7 small-molecule binders, primary screen, biochemical, small-molecule microarray, residues 1-88, 635 nm (AID 1129). The following applies: small-molecule microarray binding, fluorescence 635 nm; higher = more signal.
Experiment [3] addresses Focal adhesion kinase 1 (Homo sapiens) (UniProt Q05397). As to the kind of experiment: PTK2 protein binding on printed compound slides – biochemical, small-molecule microarray, 635/667 nm fluorescence, BSA, DTT, primary screen (AID 1130).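 Further: composite of spot emission at 667 nm and signal to noise over triplicate slides.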 The following applies: 635 nm fluorescence, higher = more signal.
Experiment [4] relates to Fibrinogen (Alexa647-labelled). As to the kind of experiment: Alexa647-fibrinogen binding to printed small molecules – biochemical, small-molecule microarray, 635/667 nm fluorescence, artefact control for SMM control-protein annotation, profiling panel (AID 1131).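 Further: z-score merges 667 nm fluorescence with per-spot signal-to-noise over triplicate slides.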 The following applies: fibrinogen-A647 binding fluorescence, higher = more signal.
For experiment [5], the target named is Follistatin (Homo sapiens) (UniProt P19883). As to the kind of experiment: FST protein binding to printed compounds – biochemical, small-molecule microarray, 635/667 nm fluorescence, primary screen (AID 1132). The following applies: 635 nm fluorescence, higher = more signal.
Experiment [6] has as its target Fibroblast growth factor 2 (Homo sapiens) (UniProt P09038). Kind of experiment: basic fibroblast growth factor binding to printed compounds – biochemical, small-molecule microarray, 635/667 nm fluorescence, primary screen (AID 1133). The following applies: FGF2, fluorescence 635/667, higher = more signal.
The nature of experiment [7]: JC-1 mitochondrial potential readout, lung cancer cells – cell-based, A549, JC-1 fluorescence, basal, 24 h, 100 nL, profiling panel (AID 1138).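 Further: A549 lung adenocarcinoma cells under basal conditions with no added stimulus; test concentration not given here.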 The following applies: higher = more signal.
The subject of another experiment is Lefty1. As to the kind of experiment: Lefty1 protein binding to printed compounds – biochemical, small-molecule microarray, 635/667 nm fluorescence, primary screen (AID 1139). The following applies: fluorescence 635/667, higher = more signal.
In experiment [8] the test system is wheat germ agglutinin (Triticum aestivum), Alexa647-labelled. Kind of experiment: Alexa647-WGA lectin binding to printed small molecules – biochemical, small-molecule microarray, 635/667 nm fluorescence, artefact control for SMM control-protein annotation, profiling panel (AID 1140).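 Further: score merges 667 nm feature emission with signal to noise over triplicate slides.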 The following applies: WGA-A647 binding, 635 nm fluorescence, higher = more signal.

The target of experiment [9] is Luciferin 4-monooxygenase (Photinus pyralis) (UniProt P08659). As to the kind of experiment: inhibition of purified Photinus pyralis luciferase – biochemical, luminescence, purified enzyme, 2006 set, primary screen (AID 1141).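 Further: cell-free assay with purified firefly luciferase at 100 ng per well in PBS; test concentration not given here.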 The following applies: purified firefly luciferase, SteadyGlo luminescence, 30 min; higher = more signal, called active from +8 up or from −8 down.

Experiment [10] relates to Wnt5a (protein binding on small-molecule microarray). Kind of experiment: small molecules binding Wnt5a protein – biophysical, small-molecule microarray, 635/667 nm fluorescence, primary screen (AID 1142).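 Further: fluorescence read at 667 nm with signal to noise per printed feature.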 The following applies: 635 nm fluorescence, higher = more signal.
A short description of experiment [11]: ATP-based viability of Huh7 replicon cells – cell-based, CellTiter-Glo luminescence, basal, 48 h, cytotoxicity control for HCV replication inhibitor project, primary screen (AID 1143).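 Further: Huh7 hepatoma cells carrying a hepatitis C replication reporter with no stimulus; test concentration not given here.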 The following applies: higher = more signal, called active from +8 up or from −8 down. On the technique in general: Replicon systems follow genome replication, usually without infectious particles.

The nature of experiment [12]: Pseudomonas biofilm growth suppression – PAO1 strain, BacTiter-Glo luminescence, LB-PBS, primary screen (AID 1144). The following applies: P. aeruginosa PAO1 biofilm, 12 h, higher = more signal.
Experiment [13] is described as follows: basal CRE-LacZ reporter activity in PC12 – cell-based, unstimulated, primary screen (AID 1145). The following applies: no forskolin, luminescence, 4.5 h, higher = more signal, called active from +8 up or from −8 down.
Experiment [14] is described as follows: forskolin-driven CRE-LacZ activity in PC12 – cell-based, CRE-LacZ reporter, forskolin-stimulated, primary screen (AID 1146).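 Further: PC12 cells with 6xCRE LacZ reporter stimulated by forskolin 10 µM; beta-galactosidase reporter signal reflecting CREB driven transcription.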 The following applies: luminescence, 4.5 h, higher = more signal, called active from +8 up or from −8 down.
Experiment [15] deals with Streptavidin (Streptomyces avidinii) (UniProt P22629). Kind of experiment: compounds binding control protein streptavidin – biophysical, small-molecule microarray, 635/667 nm fluorescence, artefact control for SMM compound annotation, primary screen (AID 1147).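 Further: signal reflects streptavidin binding to arrayed compounds as a control protein.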 The following applies: higher = more signal.
Experiment [16] is described as follows: probe aInhba binding on compound microarray – biochemical, small-molecule microarray, 635/667 nm fluorescence, primary screen (AID 1148).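 Further: score merges 667nm spot fluorescence with signal-to-noise for antibody binding to printed compounds.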 The following applies: higher = more signal.
For experiment [17], the target named is Torsin-1A (Homo sapiens) (UniProt O14656). As to the kind of experiment: TOR1A wild-type binding on microarray – cell lysate, small-molecule microarray, lysate, 635/667 nm, primary screen (AID 1149). The following applies: COS7 hTOR1A-WT lysate, 635 nm fluorescence, higher = more signal.
Experiment [18] shares this target. Kind of experiment: torsin A mutant lysate binding on microarrays – cell lysate, small-molecule microarray, COS7 lysate, 635/667 nm fluorescence, primary screen (AID 1150).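 Further: score pools 667 nm emission and signal to noise measuring lysate protein binding.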 The following applies: COS7 hTOR1A mutant lysate, 635 nm fluorescence, higher = more signal.
In experiment [19] the test system is Sonic hedgehog protein (Shh). As to the kind of experiment: Sonic hedgehog microarray binding compounds – biochemical, small-molecule microarray, 635/667 nm fluorescence, primary screen (AID 1151).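 Further: Shh protein binding to compounds spotted on small-molecule microarray slides; score combines spot fluorescence intensity with signal-to-noise across triplicate slides.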 The following applies: 635 nm fluorescence, higher = more signal.

Structures are written as SMILES. The source made the active and inactive calls. Unless noted, how the calls were made is not given here.

Streptavidin (Streptomyces avidinii), sequence (P22629 whole entry, looked up): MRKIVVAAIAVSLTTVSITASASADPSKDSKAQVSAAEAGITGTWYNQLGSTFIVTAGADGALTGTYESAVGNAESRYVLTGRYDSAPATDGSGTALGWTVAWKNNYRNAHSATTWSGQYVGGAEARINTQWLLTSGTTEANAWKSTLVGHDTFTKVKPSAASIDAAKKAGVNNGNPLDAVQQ
Fibroblast growth factor 2 (Homo sapiens), sequence (P09038 whole entry, looked up): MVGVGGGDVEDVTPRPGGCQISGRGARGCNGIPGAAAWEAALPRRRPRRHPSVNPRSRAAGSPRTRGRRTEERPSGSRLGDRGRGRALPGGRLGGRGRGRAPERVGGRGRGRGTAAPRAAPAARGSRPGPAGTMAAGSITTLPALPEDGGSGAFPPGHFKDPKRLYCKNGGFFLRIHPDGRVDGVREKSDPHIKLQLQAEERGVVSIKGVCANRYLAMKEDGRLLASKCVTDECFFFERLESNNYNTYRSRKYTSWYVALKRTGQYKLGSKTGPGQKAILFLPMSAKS
Torsin-1A (Homo sapiens), sequence (O14656 whole entry, looked up): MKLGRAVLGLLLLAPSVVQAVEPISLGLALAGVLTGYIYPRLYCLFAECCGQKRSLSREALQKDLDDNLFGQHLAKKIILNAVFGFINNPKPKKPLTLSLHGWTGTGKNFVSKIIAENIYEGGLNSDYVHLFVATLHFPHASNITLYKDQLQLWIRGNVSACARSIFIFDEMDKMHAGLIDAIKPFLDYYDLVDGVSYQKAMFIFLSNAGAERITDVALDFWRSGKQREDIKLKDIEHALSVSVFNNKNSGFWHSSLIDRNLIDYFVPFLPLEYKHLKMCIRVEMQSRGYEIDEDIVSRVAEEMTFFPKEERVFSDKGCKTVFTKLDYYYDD
Luciferin 4-monooxygenase (Photinus pyralis), sequence (P08659 whole entry, looked up): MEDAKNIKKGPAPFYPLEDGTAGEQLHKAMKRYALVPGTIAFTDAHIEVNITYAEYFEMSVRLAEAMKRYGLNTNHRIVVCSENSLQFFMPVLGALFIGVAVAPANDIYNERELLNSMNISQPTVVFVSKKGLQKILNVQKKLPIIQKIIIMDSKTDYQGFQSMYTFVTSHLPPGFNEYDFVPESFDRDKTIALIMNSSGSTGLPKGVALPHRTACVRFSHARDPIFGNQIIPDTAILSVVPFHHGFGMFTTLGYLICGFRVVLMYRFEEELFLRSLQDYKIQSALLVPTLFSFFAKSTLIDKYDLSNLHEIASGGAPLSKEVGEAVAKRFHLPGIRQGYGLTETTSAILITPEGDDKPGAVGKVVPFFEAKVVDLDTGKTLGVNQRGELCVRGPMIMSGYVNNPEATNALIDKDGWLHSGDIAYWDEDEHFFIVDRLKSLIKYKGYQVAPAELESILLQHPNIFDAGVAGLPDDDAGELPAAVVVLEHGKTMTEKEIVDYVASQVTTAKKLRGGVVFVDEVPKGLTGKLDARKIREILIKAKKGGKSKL
Follistatin (Homo sapiens), sequence (P19883 whole entry, looked up): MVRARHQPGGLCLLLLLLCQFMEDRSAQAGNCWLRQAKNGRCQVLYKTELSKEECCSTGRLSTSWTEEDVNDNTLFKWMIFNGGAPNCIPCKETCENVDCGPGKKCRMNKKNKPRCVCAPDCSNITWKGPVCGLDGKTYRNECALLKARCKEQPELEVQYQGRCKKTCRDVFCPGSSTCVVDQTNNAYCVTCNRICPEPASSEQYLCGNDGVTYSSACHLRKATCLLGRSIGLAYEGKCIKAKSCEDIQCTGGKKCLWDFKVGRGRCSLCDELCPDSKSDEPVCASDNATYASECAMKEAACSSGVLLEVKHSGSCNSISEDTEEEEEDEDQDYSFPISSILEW
Focal adhesion kinase 1 (Homo sapiens), sequence (Q05397 whole entry, looked up): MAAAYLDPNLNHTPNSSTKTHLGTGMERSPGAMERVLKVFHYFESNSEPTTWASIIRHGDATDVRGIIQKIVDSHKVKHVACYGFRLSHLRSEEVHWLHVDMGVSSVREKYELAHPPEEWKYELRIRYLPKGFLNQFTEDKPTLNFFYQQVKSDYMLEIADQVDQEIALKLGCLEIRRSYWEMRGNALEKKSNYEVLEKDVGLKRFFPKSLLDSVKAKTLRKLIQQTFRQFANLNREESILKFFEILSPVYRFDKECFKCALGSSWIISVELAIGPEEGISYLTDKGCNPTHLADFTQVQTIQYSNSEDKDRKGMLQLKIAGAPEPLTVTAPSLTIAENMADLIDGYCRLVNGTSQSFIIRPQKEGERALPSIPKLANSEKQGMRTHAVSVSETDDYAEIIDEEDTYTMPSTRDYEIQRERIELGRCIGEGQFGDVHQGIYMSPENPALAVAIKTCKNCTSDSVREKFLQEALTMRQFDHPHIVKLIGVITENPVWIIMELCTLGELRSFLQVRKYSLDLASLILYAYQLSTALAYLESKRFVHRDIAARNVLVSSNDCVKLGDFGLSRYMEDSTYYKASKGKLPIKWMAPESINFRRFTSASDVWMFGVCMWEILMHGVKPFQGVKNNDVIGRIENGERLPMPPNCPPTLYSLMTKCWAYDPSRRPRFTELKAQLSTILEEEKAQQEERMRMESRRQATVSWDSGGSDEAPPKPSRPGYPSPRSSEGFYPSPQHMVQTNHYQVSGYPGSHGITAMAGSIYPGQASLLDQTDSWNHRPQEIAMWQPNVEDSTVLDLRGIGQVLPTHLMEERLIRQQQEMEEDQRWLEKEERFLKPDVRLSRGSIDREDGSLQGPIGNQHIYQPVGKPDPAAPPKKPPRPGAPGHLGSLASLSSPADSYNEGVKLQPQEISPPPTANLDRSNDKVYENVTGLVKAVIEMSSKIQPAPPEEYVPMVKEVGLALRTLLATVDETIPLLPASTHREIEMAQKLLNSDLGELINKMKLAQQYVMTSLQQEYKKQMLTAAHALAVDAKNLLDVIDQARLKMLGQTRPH

For the molecule `CC[C@@H]1C=C(C(=O)O)[C@H](c2ccc(Br)cc2)N1S(=O)(=O)c1ccc(C)cc1`, the composite z-score was 0.153 in experiment [1]; 1.04 in [2]; 0.453 in experiment [3]; 0.886 in experiment [4]; 0.076 in experiment [5]; -0.0934 in experiment [6]. Also, the composite z-score is 0.0429 in the experiment on Lefty1; 0.554 in [8]; -0.13 in experiment [10]; 0.791 in experiment [15]; 0.222 in experiment [16]; 0.297 with Torsin-1A (Homo sapiens) [17]. The composite z-score is 0.233 with Torsin-1A (Homo sapiens) [18] and 0.248 in [19]. Moreover, the z-score in experiment [7] was -0.785; in experiment [9] it was 0.942 (inactive); in experiment [11] it was -0.141 (inactive); in experiment [12], 0.598 (inactive); in experiment [13] it was 0.0798 (inactive); in experiment [14], 0.472 (inactive).
Regarding `CN(C)CCCCCCNC(=O)[C@H]1C[C@H]2C(=O)N[C@@H](CCCCN)C(=O)N2[C@H]1c1cccc(OCCO)c1`, the composite z-score in experiment [1] was 3.31; in experiment [2], 1.35; in experiment [3] it was 3.91; in experiment [4], 0.977; in experiment [5], 1.54; in experiment [6], 0.844. Besides, the composite z-score with Lefty1 was found to be 1.41; in experiment [8], 1.64; in [10] it was 1.73; in experiment [15] it was 2.14; in experiment [16], 0.778; in the experiment with Torsin-1A (Homo sapiens) [17], 3.76. The composite z-score with Torsin-1A (Homo sapiens) [18] was determined as 3.35; in [19], 1.43. For the same molecule, the z-score in experiment [7] is 0.332; in experiment [9], -0.485 (inactive); in experiment [11], 0.0574 (inactive); in experiment [12] it was 0.949 (inactive); in experiment [13], 0.688 (inactive); in experiment [14], 0.691 (inactive).
As to `C=C(/C(=C/C[C@H](OC(C)=O)c1ccc(CO)o1)c1cc(C(=O)OC)ccc1OC)C(C)C`, the composite z-score was -0.978 in [1]; -0.184 in experiment [2]; -0.0384 in experiment [3]; -1.25 in experiment [4]; 0.467 in experiment [5]; 0.539 in [6]. The composite z-score was 0.864 in the experiment on Lefty1; -1.24 in [8]; 0.0267 in experiment [10]; -0.489 in experiment [15]; 0.0051 in experiment [16]; -0.501 with Torsin-1A (Homo sapiens) [17]. Further, the figures for the composite z-score (with Torsin-1A (Homo sapiens) [18]; in experiment [19]) were 0.241 and 1.05, respectively. Further, the z-score was -0.483 in experiment [7]; -1.33 (inactive) in experiment [9]; -3.56 (inactive) in [11]; 0.263 (inactive) in experiment [12]; 2.22 (inactive) in [13]; 0.769 (inactive) in experiment [14].
On to `CCCC[C@H]1OB(O)C[C@H]2C1=C(COC)C[C@H]1C(=O)N(C)C(=O)[C@H]12`, for which the composite z-score was 0.415 in experiment [1]; -0.292 in experiment [2]; 0.18 in experiment [3]; 0.144 in experiment [4]; 0.824 in [5]; 0.846 in experiment [6]. The composite z-score with Lefty1 is 0.896; in [8], 0.631; in experiment [10] it was 0.277; in experiment [15] it was 0.727; in [16], -0.0093; with Torsin-1A (Homo sapiens) [17], 0.408. Also, the composite z-score stood at 0.301 with Torsin-1A (Homo sapiens) [18] and 1.32 in experiment [19]. Moreover, the z-score in [7] is 0.145; in experiment [9] it was -0.656 (inactive); in experiment [11] it was 0.203 (inactive); in experiment [12], 0.573 (inactive); in experiment [13], 0.76 (inactive); in experiment [14], 0.505 (inactive).

The values are drawn from PubChem BioAssay.
